Measurements published in PubChem BioAssay (NCI).
This is part of a sample that, as a whole, favours compounds with a hit. Of some 83,000 tested, about 20% had one in any assay.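 Percent growth is the endpoint: 0 to 100 indicates growth inhibition (40 means 60% inhibition), 0 means no net growth, and negative values indicate cell death.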 Values without a mark were called inactive. Calls of active or inactive are those of the source. The calls were made as follows: active = growth percent below 10; inactive = the rest.

Key:
Assay in all cases: NCI-60 one-dose screen, 48 h (100 = growth as untreated, 0 = no growth, -100 = all killed)
[1] = system: HCT-15 colon; conditions: 10 µM unless noted
[2] = system: HT29 colon; conditions: 10 µM unless noted
[3] = system: SNB-75 CNS; conditions: 10 µM unless noted
[4] = system: U251 CNS; conditions: 10 µM unless noted
[5] = system: PC-3 prostate; conditions: 10 µM unless noted
[6] = system: SK-MEL-5 melanoma; conditions: 10 µM unless noted
[7] = system: UACC-62 melanoma; conditions: 10 µM unless noted
[8] = system: LOX IMVI melanoma; conditions: 10 µM unless noted
[9] = system: SK-MEL-28 melanoma; conditions: 10 µM unless noted
[10] = system: EKVX NSCLC; conditions: 10 µM unless noted
[11] = system: SN12C renal; conditions: 10 µM unless noted
[12] = system: UO-31 renal; conditions: 10 µM unless noted
[13] = system: TK-10 renal; conditions: 10 µM unless noted
[14] = system: ACHN renal; conditions: 10 µM unless noted
[15] = system: CAKI-1 renal; conditions: 10 µM unless noted
[16] = system: CCRF-CEM leukemia; conditions: 10 µM unless noted
[17] = system: MOLT-4 leukemia; conditions: 10 µM unless noted
[18] = system: SNB-19 CNS; conditions: 10 µM unless noted
[19] = system: A498 renal; conditions: 10 µM unless noted
[20] = system: SK-MEL-2 melanoma; conditions: 10 µM

Compound	growth [1]	growth [2]	growth [3]	growth [4]	growth [5]	growth [6]	growth [7]	growth [8]	growth [9]	growth [10]	growth [11]	growth [12]	growth [13]	growth [14]	growth [15]	growth [16]	growth [17]	growth [18] [%]	growth [19]	growth [20]
CC(=O)O[C@]1(C)C[C@H](O)[C@]2(O)C=CO[C@H](O[C@@H]3O[C@H](CO)[C@@H](O)[C@H](O)[C@H]3O)[C@@H]21	99.1%	103%	83.3%	99.8%	103%	103%	100%	105%	112%	92.7%	101%	90.6%	95.9%	108%	102%	109%	97.5%			
Cn1c(=O)c(F)c(Nc2ccc(I)cc2F)c2c(=O)n(C[C@@H](O)CO)cnc21	54.6%	7.51% (active)	62.7%	31.4%	68.4%	36.3%	0.259% (active)			46.6%	40.1%	22.8%	41.2%	50.7%	41.7%	66.8%	73.7%	42.6	-30.7% (active)	
CC(C)OP(=O)(CCC(=O)c1c[nH]c2ccccc12)OC(C)C	104%	97.2%	82.6%	90.1%	73.2%	110%	97%	96.2%	121%	96.5%	103%	82.9%	97.8%	101%		75.7%	93.3%		104%	98.9%
Cc1c(CN2CCN(C(=O)[C@H](C)O)CC2)sc2c(N3CCOCC3)nc(-c3cnc(N)nc3)nc12	2.93% (active)	-13% (active)	-47.4% (active)	6.95% (active)	8.68% (active)	-36.3% (active)	-62.6% (active)	0.99% (active)	-30% (active)	1.75% (active)	4.45% (active)	-30.6% (active)	-31.4% (active)	-11% (active)	-17.8% (active)	7.59% (active)	1.65% (active)		-52.9% (active)	
CCCCOc1nc2cc(Cl)ccc2cc1/C=C/c1cc(/C=C/c2cc3ccc(Cl)cc3nc2OCCCC)n(-c2ccccc2)n1	112%	88.9%	-17.4% (active)	43.2%	86.3%	106%	72.7%	86.2%	112%	113%	94%	89.9%	91.4%	75.6%	78.5%	98.9%	84.8%			
CC#CC(=O)N1CCC[C@H]1c1nc(-c2ccc(C(=O)Nc3ccccn3)cc2)c2c(N)nccn12	87.8%	73.4%	77%	83.6%	81.1%	86.6%	77.1%	93.7%		92.1%	72.3%	79%	72.8%	73.6%		71.5%	89.4%		111%	
CCCCCCCCCNCCCCCCCCC	32.4%	0.373% (active)	67.2%	49%	59.4%	54.1%	83.2%	41.9%	43.5%	81.9%	59.5%	36.4%	70.4%	81.5%	42%	23.7%	49.7%		88.9%	
CNC(=O)c1cc(COc2nnc(Nc3ccc(Cl)cc3)c3ccoc23)ccn1	70.1%	71%	-39.3% (active)	15.1%	34.5%	-0.858% (active)	47.8%	15.5%	52.5%	56.7%	38.9%	-3.27% (active)	33%	23.4%	28.2%	98.2%	73.6%		62.6%	
Cc1cc(NCC(=O)Nc2ccc(-c3nc4ccccc4s3)cc2)no1	90.7%	105%	111%	88.1%	96.6%	87.7%	86.5%	-42.7% (active)	110%	108%	102%	77%	92.1%	111%	104%	53.7%	46.7%		89.7%	
O=C(c1c(F)ccc(NS(=O)(=O)N2CC[C@@H](F)C2)c1F)c1c[nH]c2ncc(-c3cnc(C4CC4)nc3)cc12	44.1%	3.81% (active)	37.7%	42.4%	46.5%	22%	-22.9% (active)	15.9%	-5.44% (active)	58.5%	48%	25.9%	41.7%	34.5%	16.7%	47.6%	16.3%		62.7%	
CO[C@H]1C[C@@H]2CC[C@@H](C)[C@@](O)(O2)C(=O)C(=O)N2CCCC[C@H]2C(=O)O[C@H]([C@H](C)C[C@@H]2CC[C@@H](O)[C@H](OC)C2)CC(=O)[C@H](C)/C=C(\C)[C@@H](O)[C@@H](OC)C(=O)[C@H](C)C[C@H](C)\C=C/C=C/C=C/1C	30.2%	18.7%	11%	23.4%	32.6%	14.2%	39.2%	26.7%	38.8%	35.8%	44.3%	20.7%	43.5%	39.5%	39.6%	22.1%	6.08% (active)		13.8%	
COc1cc2c(cc1OCCCCN1CCN(CC(=O)Nc3ccc(Cl)cc3C(=O)c3ccccc3Cl)CC1)N=CC1CCCN1C2=O (stereo not drawn)	-65.6% (active)	-61.4% (active)	-84.7% (active)	-88.4% (active)	-98.6% (active)	-92.6% (active)	-85.1% (active)	-84.4% (active)	-86% (active)	-79% (active)	-81.1% (active)		-90.1% (active)	-92.4% (active)	-89.8% (active)	-59.8% (active)	-44.7% (active)		-97.2% (active)	-67.5% (active)
C[C@@H](N)c1ccc(C(=O)Nc2ccnc3[nH]ccc23)cc1	68.3%	32%	6.4% (active)	46.7%	44.9%	67.8%	82.1%	45.5%	63%	67%	51.8%	13.4%	46.2%	36.7%	20.6%	25.5%	42.2%		56.9%	
O=C1CC(c2cccc(F)c2)c2c(n[nH]c2-c2ccc(Cl)cc2)N1 (stereo not drawn)	92.5%	81.1%	97.3%	86.1%	80.5%	87.1%	86.2%	96.9%	107%	85.1%	92.8%	79.3%	94.1%	90%	77.7%	101%	88%			110%
CN(C[C@@H]1COCCO1)S(=O)(=O)Nc1ccc2ccc3ncc(-c4cnn(C)c4)cc3c(=O)c2c1	26%	51.3%	13.6%	37.4%	45.6%	36%	36.2%	30.1%	59.7%	52.9%	38.9%	8.44% (active)	37.2%	22.2%	7.99% (active)	34.9%	21.1%		-19% (active)	
Cc1sc2c(c1C)c(=O)nc1c(-c3nc(-c4ccccc4)cs3)n[nH]n12	82.4%	107%	101%	94%	82.1%	102%	91.8%	95.9%	106%	80.1%	100%	76.2%	145%	97.1%		85.8%	85.7%		105%	99.9%
